# FAS-TE inh: FAS thioesterase domain inhibitors, primary screen, biochemical, fluorescence intensity, uHTS. Fatty acid synthase (Homo sapiens), P49327. recombinant FAS-TE, OMFH fluorogenic substrate, fluorescence endpoint. inhibition, % at 15 µM. actives 0.67% (n = 360,000). AID 602261, 2012;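 active = compounds whose normalised, plate-corrected inhibition of enzyme fluorescence in the single-dose primary screen is 50% or more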;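 also: 0% = DMSO with enzyme and 100% = substrate without enzyme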
# proKLK7 act: proKLK7 zymogen activators, primary screen, biochemical, fluorescence intensity; Kallikrein-7 (Homo sapiens), P49862; purified proKLK7, EDANS-DABCYL substrate fluorescence; 100% is mature enzyme control, 0% vehicle; AID 652039, 2013; actives 0.9% (n = 370,000); activation, % at 7 µM;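 active = activation above the mean of all tested compounds plus 3 SD, computed per campaign excluding outliers beyond control limits, cut at about 13% in these data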
# Target sequence (P49862 whole entry, looked up): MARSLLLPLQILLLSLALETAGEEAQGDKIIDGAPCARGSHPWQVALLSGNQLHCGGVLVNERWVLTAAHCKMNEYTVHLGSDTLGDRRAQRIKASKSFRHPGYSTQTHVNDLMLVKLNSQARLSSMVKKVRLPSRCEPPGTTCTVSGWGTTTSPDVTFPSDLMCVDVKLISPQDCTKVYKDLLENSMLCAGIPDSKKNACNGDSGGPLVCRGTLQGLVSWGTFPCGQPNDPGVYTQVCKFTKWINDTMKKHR
# ADAM10 inh: human ADAM10 inhibitors, primary screen, biochemical, QFRET, HTS; Disintegrin and metalloproteinase domain-containing protein 10 (Homo sapiens), O14672; AID 720582, 2013; inhibition, % at 7 µM; actives 0.62% (n = 370,000); recombinant ADAM10, EDANS/DABCYL FRET peptide cleavage, 3 h;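 active = inhibition above a per-campaign cutoff equal to the mean of compounds falling between control-based bounds plus 3 SD, cut at about 20% in these data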;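 also: 0% = DMSO wells while the 100% control is not disclosed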
# GRIN3A LBD mod: binders of NR3A ligand-binding domain, primary screen, biophysical, differential scanning fluorimetry, uHTS | actives 2.5% (n = 340,000) | Tm shift relative to glycine control, % at 25 µM | NR3A LBD differential scanning fluorimetry, Tm shift; 0% = protein alone, 100% = glycine-bound protein | AID 1259313, 2017;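 active = melting temperature shift of at least 10% of the positive control shift, at one fixed dose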
# ADAM17 inh: ADAM17 inhibitors, primary screen, biochemical, QFRET; Disintegrin and metalloproteinase domain-containing protein 17 (Homo sapiens), P78536; recombinant ADAM17, EDANS/DABCYL FRET peptide cleavage; inhibition, % at 6.95 µM; actives 0.83% (n = 370,000); AID 720648, 2013;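 active = inhibition above the mean of compounds lying between control limits plus 3 SD, set per campaign, cut at about 8.5% in these data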;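 also: 0% = DMSO-only wells as the low control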
# FAS-TE conf: FAS thioesterase domain inhibitors, confirmation, biochemical, fluorescence intensity, single concentration. actives 45% (n = 2,300). AID 624325, 2012. shares compounds with FAS-TE inh. recombinant FAS-TE, OMFH fluorogenic substrate. inhibition, % at 15 µM;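 active = compounds inhibiting the enzyme by at least 50% at 15 µM in any one of the replicates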;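 also: 0% = enzyme with DMSO only and 100% = wells lacking enzyme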
# The depositor's hits bear a star; i = inactive; . = no result given. Hits are enriched below; roughly 4.6% of the tested compounds scored in any of these assays.
SMILES,FAS-TE inh,proKLK7 act,ADAM10 inh,GRIN3A LBD mod,ADAM17 inh,FAS-TE conf
Cc1ccc(N2C(=O)[C@@H]3[C@H](C2=O)C2c4ccccc4C=NN2[C@@H]3C(=O)c2ccc(Cl)cc2)cc1 (stereo partly specified),82.3*,0.1,0.2,0.9,3.7,-0.3
O=C(Nc1cccc(S(=O)(=O)N2CCOCC2)c1)c1cn(-c2ccccc2)nc1-c1ccccc1,51.4*,-0.1,10.9,5.9,3.1,20.5
COc1ccc2[nH]c3c(c2c1)CCN1C(=O)C(CC(=O)NCC24CC5CC(CC(C5)C2)C4)C[C@H](C(=O)N2CCOCC2)[C@@]31CCC1CCCC1 (stereo partly specified),79.8*,0.2,-9.0,0.2,-2.0,14.8
CCCCCCn1c(=O)n2n(c1=O)[C@@H]1CN(S(=O)(=O)c3ccc(C)cc3)C[C@]1(O)[C@@H](OC(=O)NCc1ccccc1F)C2,18.3,0.4,7.9,.,5.4,.
COC(=O)c1cc(S(=O)(=O)N2CCCN(C(C)=O)CC2)cn1C,.,0.2,-0.9,.,0.1,.
COC(=O)Cc1nnn2c1[C@H](C)[C@H](c1cccc(OC)c1OC)OCC2,.,0.4,-0.8,.,-2.2,.
O=C1CCC[C@H]2C[C@H](NCc3ccc(F)cc3F)CC[C@]23CCCN13,.,.,-5.0,.,-5.4,.
CCC(C)(C)C1CCC(=NNS(=O)(=O)c2ccc(C)c([N+](=O)[O-])c2)CC1 (stereo unspecified),72.7*,-0.3,0.9,-1.1,-1.1,57.9*
COc1cccc(CNC(=O)COC(=O)c2cc([N+](=O)[O-])ccc2N2CCCC2)c1,80.8*,0.2,11.3,0.5,-1.2,85.1*
O=C(OCc1cn(Cc2ccccc2F)nn1)N1CCOCC1,.,-0.2,-10.2,.,-7.8,.
O=C(NS(=O)(=O)c1cccc(F)c1)[C@H]1O[C@@H](n2ccc(=O)[nH]c2=O)[C@H](O)[C@@H]1O,.,-0.3,-5.5,.,0.2,.
C=CCN1C(=O)/C(=C/c2ccc(OC(C)=O)c(OCC)c2[N+](=O)[O-])SC1=S,74.9*,0.1,19.1,4.1,6.4,45.9*
CCOC(=O)N1CCN(C(=O)CN(c2ccc(OCC)cc2)S(C)(=O)=O)CC1,-5.0,0.2,-4.4,0.8,-0.7,.
O=C(COc1ccc([N+](=O)[O-])cc1)N1CCc2ccccc2C1,70.2*,0.0,9.6,-3.6,-2.8,82.9*
COc1ccccc1NS(=O)(=O)c1cc(NC(=O)/C=C/c2cccs2)ccc1N1CCOCC1,82.1*,-0.2,-5.3,2.6,2.5,22.0
O=C(COC(=O)c1cc([N+](=O)[O-])ccc1NCCO)NCc1cccs1,73.0*,0.6,-8.0,-0.4,-0.9,77.6*
O=C1C(NC(=O)N2c3ccccc3C=Cc3ccccc32)CCCCN1Cc1ccc(Cl)cc1 (stereo unspecified),.,-0.1,4.2,.,-0.1,.
O=C(c1cc(Cl)cc(Cl)c1)N1CC[C@H]2[C@H](CCCN2Cc2cc(F)cc(F)c2)C1,.,0.1,-0.7,.,0.6,.
Cc1ccc(-c2[nH]ncc2/C=N/n2c(COc3ccccc3)nc3ccccc3c2=O)cc1,-9.9,0.7,2.1,-1.3,0.7,.
O=c1[nH]c2cc([N+](=O)[O-])c([N+](=O)[O-])cc2[nH]c1=O,66.0*,0.4,-1.7,-0.7,-1.9,73.2*
O=C(CC1C[C@H](C(=O)N2CCOCC2)[C@@]2(CCC3CCCC3)c3[nH]c4ccccc4c3CCN2C1=O)NCCCn1ccnc1 (stereo partly specified),68.9*,0.2,-1.2,-0.3,-2.0,64.3*
COC(=O)N1C(=O)[C@](CC(C)C)(c2ccccc2)N1C(=O)OC,85.3*,0.3,-7.8,-0.8,-0.9,87.8*
CSCCC(NC(=O)OCc1ccccc1)C(=O)NC(Cc1c[nH]c2ccccc12)C(=O)O (stereo unspecified),.,0.3,-7.2,.,-7.4,.
Cc1ccc(C(=O)Nc2ccccc2N2CCCCC2)cc1[N+](=O)[O-],45.6,-0.1,0.6,1.9,-0.3,.
COc1ccc(-c2csc(NC(=O)c3ccccc3NS(=O)(=O)c3ccc(F)c(F)c3)n2)cc1,58.1*,0.5,-1.0,16.2*,0.6,19.0
SMILES,FAS-TE inh,proKLK7 act,ADAM10 inh,GRIN3A LBD mod,ADAM17 inh,FAS-TE conf
COc1cc(CNc2nc(C)c([N+](=O)[O-])c(C)c2C#N)cc(OC)c1OC,54.9*,0.0,-0.8,2.1,-1.0,58.8*
CN1CCCN(C(=O)c2ccc(Br)s2)CC1,-3.5,0.1,-15.0,-4.7,-3.6,.
C[C@H]1COc2cccc(NCCO)c2S(=O)(=O)N1,.,-0.1,-0.7,.,0.0,.
Cn1c(=O)c2c3c(sc2n2c(SCC(N)=O)nnc12)CC(C(C)(C)C)CC3 (stereo unspecified),56.1*,-0.2,-5.7,-1.0,-4.9,41.2
Cc1cc(F)ccc1-c1cc(C(=O)Nc2ccc(F)cc2)[nH]n1,-6.5,0.4,-0.1,.,0.7,.
Cc1noc(C)c1NC(=O)Nc1cccc2c1O[C@H](CN(C)C(=O)NC1CCCCC1)[C@@H](C)CN([C@H](C)CO)C2=O,76.7*,0.0,-0.1,0.1,-2.6,83.8*
CSc1ccc(CN2C(=O)C(F)(F)Oc3c(C(C)=O)cccc32)cc1,51.8*,.,.,.,.,59.0*
COc1cccc(Nc2nc(-c3cccs3)nc3ccccc23)c1,51.0*,1.2,-44.3,20.6*,-12.3,33.6
O=C(O)c1ccc(Nc2nc(-c3ccc([N+](=O)[O-])cc3)nc3ccccc23)cc1,54.9*,0.0,5.4,7.5,2.2,7.2
N#Cc1ccccc1Sc1ccccc1C(=O)Nc1ccc(Br)cc1,51.1*,0.6,15.9,0.4,6.2,-7.3
Cc1cc2nc(/N=C(\N)NC(=O)N3c4ccccc4Sc4ccccc43)nc(C)c2cc1C,61.6*,-1.9,-38.1,-13.4,-14.0,14.4
COc1cc(C(=O)NC2CCCCN(Cc3ccc(Cl)cc3)C2=O)cc(OC)c1OC (stereo unspecified),.,-0.8,-6.2,.,-5.9,.
Cc1ccc(SCC(=O)NN=C2CCN(C)CC2)cc1,-3.3,-0.1,0.3,-2.8,-1.4,.
Cc1ccc(S(=O)(=O)N2CC3=C(c4ccccc4)CC4(C)C(=O)C(C)(C)CC4=C3C2)cc1 (stereo unspecified),.,-0.5,-5.8,.,-1.5,.
O=C(c1ccc(Cl)cc1)[C@@H]1[C@@H]2C(=O)N(c3ccc(Cl)cc3)C(=O)[C@@H]2C2c3ccccc3C=NN21 (stereo partly specified),69.3*,-0.4,1.1,-0.4,-1.0,10.4
